Hit rate of the full screen: of about 220,000 compounds, about 160 (0.073%) were called active.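 How the source made its calls: active means fold induction of absorbance versus untreated yeast above a set limit, then at least 30% activation at any dose in follow-up; inconclusive means repeats straddling the limit, or above it without dose testing; inactive means fold induction below the set limit.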 Not all results are given here. Results with a measured potency or affinity are listed apart.
assay: enhancers of respiration in Yfh1-depleted yeast, dose response, Friedreich's ataxia, plus single-dose screen (AID 1465); details: S. cerevisiae Yfh1-off respiration, WST-1 reduction, 72 h; at 50 µM; active compounds read high

| SMILES | fold induction |
| --- | --- |
| CC[n+]1c(/C=C2/C=C(C)CC(C)C2)sc2ccccc21 (stereo unspecified) | 0.96 (inactive) |
| CC[n+]1c(/C=C2\C=C(C)CC(C)(C)C2)sc2ccccc21 | 0.86 (inactive) |
| CC[n+]1c(/C=C2\C=C(C)CC(C)C2)sc2ccccc21 (stereo unspecified) | 0.873 (inactive) |
| CC[n+]1c(/C=C(\C)SC)sc2ccccc21 | 0.92 (inactive) |
| COc1ccc(C(=O)COC(=O)c2ccc(N(C)C)cc2)cc1 | 1.01 (inactive) |
| Cc1[nH]nc(SCC(=O)NC2CCCC2)c1[N+](=O)[O-] | 1.05 (inactive) |
| COCC(=O)N1CCCN(c2nc3c(C)cccc3cc2C#N)CC1 | 0.96 (inactive) |
| CCC(=O)N1COC[C@@H]1Cc1ccccc1 | 1.04 (inactive) |
| COC(=O)c1cc2c(ccn2-c2ccc(F)cc2)n1Cc1ccc(C#N)cc1 | 1.03 (inactive) |
| Cn1cccc1/C=C1\SC(=S)N(NC(=O)c2ccccc2)C1=O | 1.81 (inactive) |
| O=C(O)C(Cc1ccccc1)N1C(=O)/C(=C/c2ccccc2)SC1=S (stereo unspecified) | 0.93 (inactive) |
| CCC(C(=O)O)N1C(=O)/C(=C/C(C)=C/c2ccccc2)SC1=S (stereo unspecified) | 1.22 (inactive) |
| Cn1cccc1/C=C1\SC(=S)N(Nc2ccccc2)C1=O | 1.02 (inactive) |
| NC(=O)c1cccc2c(=O)oc3ccccc3c12 | 0.99 (inactive) |
| CN1CCN(C(=O)c2cc(C(C)(C)C)cc(C(C)(C)C)c2)CC1 | 1.02 (inactive) |
| Cn1nnnc1P(=O)(c1ccccc1)c1ccccc1 | 1.15 (inactive) |
| O=C(Nc1ccccc1-c1nc2ccccc2[nH]1)c1ccc(N2C(=O)CCC2=O)cc1 | 1.11 (inactive) |
| CC1=C(N2CCOCC2)CCC1=O | 0.92 (inactive) |
| O=c1c(N2CCOCC2)c(N2CCOCC2)c1=O | 1.08 (inactive) |
| Cc1nc2ccc(NC(=O)COc3ccccc3[N+](=O)[O-])cc2s1 | 0.97 (inactive) |
| CN(C(=O)COC(=O)c1ccc(Cl)cc1N)C1CCCCC1 | 1.06 (inactive) |
| CC(=O)c1cccc(NC(=O)N2CCCC2C(=O)Nc2c(C)cccc2C)c1 (stereo unspecified) | 1.07 (inactive) |
| COc1ccc(C2=NN(c3nc(C)cc(C)n3)C(=O)C2)cc1 | 1.09 (inactive) |
| COc1ccc(C2=NN(c3nc4ccccc4s3)C(=O)/C2=C\N(C)C)cc1 | 1.14 (inactive) |
| CC(=O)Oc1cccc(-c2nc3ccccc3c(=O)o2)c1 | 0.89 (inactive) |
| CCOC(=O)c1[nH]c2ccccc2c1NC(=O)C1CCCCC1 | 1.05 (inactive) |

| SMILES | fold induction |
| --- | --- |
| Cc1ccc2c3c(cccc13)-c1ccccc1C2=O | 0.91 (inactive) |
| Cc1coc2c1C(=O)C(=O)c1c-2ccc2c1CCCC2(C)C | 1.54 (inactive) |
| Cc1ccc(CN2C(=O)CCC2C(=O)NC(C)C)cc1 (stereo unspecified) | 1.04 (inactive) |
| COc1ccc2c(c1)c(CCN1C(=O)c3ccccc3C1=O)cn2C(=O)c1ccco1 | 1.01 (inactive) |
| CCOc1cc(/C=N\O)cc(Cl)c1OCC | 0.87 (inactive) |
| CCOc1ccc2nc3ccc4[nH]onc4c3c2c1 | 0.93 (inactive) |
| CCCCNC1=CC(=O)C(=O)c2ccccc21 | 2.68 (inactive) |
| O=C1C=C(Nc2ccccc2)c2ccccc2C1=O | 1 (inactive) |
| O=C(C1CCCO1)N1CCN(C(=S)Nc2ccccc2Cl)CC1 (stereo unspecified) | 0.94 (inactive) |
| COCCCn1c(SCc2nnc(-c3ccc(OC)c(OC)c3)o2)nnc1-c1ccncc1 | 1.13 (inactive) |
| COc1cc(/C=N/NC(=O)c2ccc(C)nc2)cc([N+](=O)[O-])c1O | 1.21 (inactive) |
| COC(=O)N/N=C/c1cc(OC)c(O)c([N+](=O)[O-])c1 | 1.19 (inactive) |
| COC(=O)C1CCN(C(=O)Cc2c(OC)ccc3cc(Br)ccc23)CC1 | 0.95 (inactive) |
| CCOC(=O)C1(Cc2cccc(OC)c2)CCN(CC=C(C)C)CC1 | 1.02 (inactive) |
| O=[N+]([O-])c1ccc(Sc2cccc3cccnc23)c2cccnc12 | 1.02 (inactive) |
| O=[N+]([O-])c1cccc(CSc2cccc[n+]2[O-])c1 | 1.1 (inactive) |
| CCN(C(=O)CSc1ncccc1C(=O)Oc1cccc([N+](=O)[O-])c1)c1cccc(C)c1 | 0.93 (inactive) |
| O=C(NCCNc1ccc([N+](=O)[O-])cc1)c1ccco1 | 1.23 (inactive) |
| CCN(CC)S(=O)(=O)c1ccc(N/N=C/c2cccnc2)nc1 | 1.09 (inactive) |
| Clc1ccc(CSc2ccc(-c3ccccn3)nn2)cc1 | 0.99 (inactive) |
| c1cncc(CSc2ccc(-c3cccnc3)nn2)c1 | 1.13 (inactive) |
| Cc1cc(C(=O)N/N=C/c2ccccc2Br)no1 | 0.94 (inactive) |
| COC(=O)c1nc(NC2=NCCCCC2)n[nH]1 | 1.02 (inactive) |
| COC(=O)c1cc(OC)c(OC)cc1NC(=O)c1cccc(OC)c1OC | 1.09 (inactive) |
| O=C(C=C1CCN(c2ncc(C(F)(F)F)cc2Cl)CC1)NNC(=O)Nc1ccccc1 | 0.89 (inactive) |
| O=C1NN(c2ccc(F)cc2)C(=O)/C1=C\c1cnn(-c2ccccc2)c1 | 1.14 (inactive) |

| SMILES | fold induction |
| --- | --- |
| COc1ccc(NC(=O)c2csc3c2CCCCC3)c(OC)c1 | 1 (inactive) |
| COc1ccc(CNC(=O)CCS(=O)(=O)Cc2ccc(C)cc2)c(OC)c1 | 0.98 (inactive) |
| CCOC(=O)c1cnn(-c2ccccc2)c1NC(=O)c1ccccc1C | 0.92 (inactive) |
| CCN(CC)c1ccc(/C=N/NC(=O)c2cccc(S(=O)(=O)Nc3ccccc3OC)c2)cc1 | 1.14 (inactive) |
| COc1ccccc1NS(=O)(=O)c1cccc(C(=O)N/N=C/c2ccccc2OCC(=O)O)c1 | 0.99 (inactive) |
| O=C(NCc1n[nH]c(=S)n1-c1ccc(Cl)c(Cl)c1)c1cccs1 | 0.98 (inactive) |
| O=C(NNC1=C(C(=O)C(F)(F)F)CCC1)c1ccccc1Cl | 1.02 (inactive) |
| O=C(NNC1=C(C(=O)C(F)(F)F)CCC1)c1ccccc1O | 0.82 (inactive) |
| O=C(NNC1=C(C(=O)C(F)(F)F)CCC1)c1ccncc1 | 1.05 (inactive) |
| O=C(NNC1=C(C(=O)C(F)(F)F)CCC1)c1ccc(Cl)cc1 | 1.11 (inactive) |
| CN(C)c1ccc(NC(=O)C(=O)NCCOc2ccccc2)cc1 | 0.95 (inactive) |
| CC(C)=CC(=O)OCC(=O)Nc1cc(C)cc(C)c1 | 0.86 (inactive) |
| Cc1cc(C)nc(SCc2ccc(C(=O)N/N=C/c3ccccn3)cc2)n1 | 1.01 (inactive) |
| CCSc1nc(=O)n(-c2ccccc2)c(C)c1C(C)=O | 1.05 (inactive) |
| CC(C)C(=O)Nc1cccc(NC(=O)c2cccc([N+](=O)[O-])c2)c1 | 0.95 (inactive) |
| Cc1cc(C)n(CC(=O)Nc2ccccc2)n1 | 1.01 (inactive) |
| COc1cc(CNC(C)C)c(Br)cc1OC1CCCC1 | 1.02 (inactive) |
| Cc1sc2nc(SC3CCOC3=O)n(Cc3ccccc3)c(=O)c2c1C (stereo unspecified) | 0.94 (inactive) |
| CC(C)OCCCNC(=O)CCC(=O)NNc1nc2ccccc2c2nc(-c3ccccc3)nn12 | 0.97 (inactive) |
| Cc1ccc(NC2=C(Cl)C(=O)c3ccccc3C2=O)cc1 | 1.27 (inactive) |
| O=C1C(Cl)=C(Nc2ccc(O)cc2)C(=O)c2ccccc21 | 1.23 (inactive) |
| Cc1sc2ncn(CC(=O)Nc3ccccc3F)c(=O)c2c1-c1ccccc1 | 0.95 (inactive) |
| O=C(NCC(c1ccco1)N1CCCCC1)c1ccc2c(c1)S(=O)(=O)c1ccccc1C2=O (stereo unspecified) | 0.99 (inactive) |
| Cc1cc(C)nc(SCC(=O)c2cc3ccccc3oc2=O)n1 | 1.02 (inactive) |
| CCCC(=O)c1cc2ccccc2oc1=O | 1.11 (inactive) |
| CCCCC(=O)NC(=S)NNC(=O)CC#N | 0.83 (inactive) |

| SMILES | fold induction |
| --- | --- |
| CCCCCC(=O)NC(=S)NNC(=O)CC | 0.75 (inactive) |
| CCCNC(=O)C1(CC2CC(c3ccccc3)=NO2)CCN(C(=O)CCCCCBr)CC1 (stereo unspecified) | 1.03 (inactive) |
| O=C(NC(c1ccc(Cl)cc1)c1cc(Cl)c2cccnc2c1O)c1cccnc1 (stereo unspecified) | 1.09 (inactive) |
| CCCC(=O)NC(c1cccs1)c1cc(Cl)c2cccnc2c1O (stereo unspecified) | 1.06 (inactive) |
| CCCCC(=O)NC(c1ccco1)c1cc(Cl)c2cccnc2c1O (stereo unspecified) | 0.91 (inactive) |
| O=C(NC(c1ccccc1)c1cc(Cl)c2cccnc2c1O)c1cccnc1 (stereo unspecified) | 0.87 (inactive) |
| CCC(=O)NC(c1ccco1)c1cc(Cl)c2cccnc2c1O (stereo unspecified) | 1.13 (inactive) |
| O=C(O)COc1ccccc1C(Nc1ccccn1)c1cc(Cl)c2cccnc2c1O (stereo unspecified) | 1.19 (inactive) |
| CCC(=O)NC(c1ccccc1OC)c1ccc2cccnc2c1O (stereo unspecified) | 0.67 (inactive) |
| CCCC(=O)NC(c1ccccc1OC)c1ccc2cccnc2c1O (stereo unspecified) | 1.03 (inactive) |
| O=C(Cn1c(COc2ccccc2)nc2ccccc21)Nc1cc(Cl)cc(Cl)c1 | 0.92 (inactive) |
| CO/N=C/c1ccc(N2CCN(C(=O)c3ccc(F)cc3)CC2)c([N+](=O)[O-])c1 | 0.84 (inactive) |
| CC(=O)Nc1ccc(CN2CCCC(C(=O)c3ccc(C(F)(F)F)cc3)C2)cc1 (stereo unspecified) | 0.88 (inactive) |
| Cc1cc2ccccc2n2c(SCC(=O)NCC3CCCO3)nnc12 (stereo unspecified) | 0.94 (inactive) |
| Cc1nc(SC(C)C(=O)Nc2cccc(C(F)(F)F)c2)c2c(C)c(C(=O)O)sc2n1 (stereo unspecified) | 1.09 (inactive) |
| COCCNC(=O)c1cnn2c(C(F)F)cc(-c3ccccc3)nc12 | 1.17 (inactive) |
| COC(=O)c1ccc(C(=O)OC)c(=O)[nH]1 | 1.03 (inactive) |
| COC(=O)c1ccc(N)cc1O | 1.05 (inactive) |
| COc1ccc(N2CCN(C(=O)c3ccc(C(C)(C)C)cc3)CC2)cc1 | 0.96 (inactive) |
| CC(=O)Nc1nc2cc3c(cc2s1)OCO3 | 0.99 (inactive) |
| COc1ccc(CCNC(=O)COC(=O)Cc2ccc(OC)cc2)cc1 | 0.8 (inactive) |
| CCOC(=O)c1c(C)oc2c1c(C=NCCO)c(O)c1ccccc12 | 1.38 (inactive) |
| CCOC(=O)c1c(C)oc2c1c(CN1CCN(C(=O)OCC)CC1)c(O)c1ccccc12 | 1.19 (inactive) |
